Compound activity as filed in PubChem.
Sampled rows, rich in hits. Any-hit rate of the full collection: about 3.9%.
Tb PFK inh: qHTS Assay to Find Inhibitors of T. brucei phosphofructokinase; hit rate 0.17% among 330,000; T. brucei PFK, ADP-Glo luminescence; Potency, µM (series often up to 57.5 µM), without a hit: at the highest dose activity, negative = inhibition, most hits filed as inhibitors; AID 485367, 2010;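 also: 0% = uninhibited 1x PFK enzyme wells and -100% = no-enzyme wells; nearly all actives have a fitted effect of over 60% in size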
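1.25 nM PFK with 0.5 mM F6P and 0.1 mM ATP in 0.1 M TEA pH 8.0, 5 mM MgCl2, incubated 45 min at room temperature; ADP measured by ADP-Glo luminescence; compounds titrated up to 57 uM.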
PLK1 PBD block: qHTS for Inhibitors of PLK1-PDB (polo-like kinase 1 - polo-box domain): Primary Screen | Serine/threonine-protein kinase PLK1 (Homo sapiens), P53350 | Plk1 PBD binding of FITC phosphopeptide, fluorescence polarization | Potency, µM, for the others: max response, negative = inhibition, actives largely listed as inhibitors | hit rate 2.8% among 360,000 | AID 720504, 2013; also: series mostly up to about 57 µM; % is scaled to controls: 0 for no effect and ±100 for the full control effect; nearly all actives have a fitted effect of over 65% in size
Target sequence (P53350 whole entry, looked up, the tested form may be a part): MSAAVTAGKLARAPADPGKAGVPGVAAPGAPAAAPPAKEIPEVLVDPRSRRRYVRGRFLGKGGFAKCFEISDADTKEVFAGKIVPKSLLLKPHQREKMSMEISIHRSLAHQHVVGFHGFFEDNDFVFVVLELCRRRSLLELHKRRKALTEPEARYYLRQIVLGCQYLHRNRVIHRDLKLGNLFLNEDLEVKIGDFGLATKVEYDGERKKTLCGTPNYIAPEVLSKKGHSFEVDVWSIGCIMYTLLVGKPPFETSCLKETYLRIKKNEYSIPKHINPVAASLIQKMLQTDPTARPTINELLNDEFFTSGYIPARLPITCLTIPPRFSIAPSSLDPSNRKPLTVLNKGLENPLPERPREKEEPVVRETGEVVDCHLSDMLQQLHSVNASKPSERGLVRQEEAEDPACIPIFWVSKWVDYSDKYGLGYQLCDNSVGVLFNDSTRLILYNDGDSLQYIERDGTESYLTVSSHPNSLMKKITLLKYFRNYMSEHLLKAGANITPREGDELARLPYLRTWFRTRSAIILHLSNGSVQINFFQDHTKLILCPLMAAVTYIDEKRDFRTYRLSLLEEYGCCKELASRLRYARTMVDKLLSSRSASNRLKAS
VDR inhibitor: Inhibitors of the vitamin D receptor (VDR): qHTS; Vitamin D3 receptor (Homo sapiens), P11473; VDR-SRC2-3 peptide fluorescence polarization, 2 h; Potency, µM, for inactives: max response, negative = inhibition, hits mostly inhibitors; hit rate 0.93% among 400,000; AID 504847, 2011; also: % is scaled to controls: 0 for no effect and ±100 for the full control effect
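Reagent solutions, kept cold and dark, are dispensed first; compounds are then pinned in at 23 nl, plates briefly spun, and incubated 2 h at ambient temperature. Inhibition of VDR–SRC2-3 peptide binding is read by fluorescence polarization.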
BRCA1 expr up: qHTS Assay to Identify Small Molecule Activators of BRCA1 Expression; hit rate 1.1% among 380,000; Potency, µM (series often up to 46.1 µM), for inactives: at the highest dose activation, usual class: activators; MCF7-BRCA1-FFLuc reporter, luminescence, 48 h; response scale: scaled: vehicle 0%, 10 µM genistein 100%; also: nearly all actives have a fitted effect of over 80% in size
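Quantitative HTS in MCF7 cells stably reporting BRCA1 expression via firefly luciferase. Compound treatment lasts 48 h at 37 °C in phenol-red free MEM. Activation is expressed relative to genistein at 10 microM and DMSO.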
* hit, by the source's call; ? = inconclusive; · = no result given; ! = not confirmed by another sample. Calls follow the shape of the dose curve; as a rule, active = well fitted curve in the direction sought with a large enough effect; inconclusive = small, poorly fitted or top-dose-only effect, or another doubt; inactive = no such curve, though single readings can be large; an effect the other way counts as inactive or inconclusive. Potency is read from the fitted curve at half-maximal effect.

SMILES	Tb PFK inh	PLK1 PBD block	VDR inhibitor	BRCA1 expr up
COc1cc(/C=C2\C(=N)N3N=CSC3=NC2=O)ccc1OS(=O)(=O)c1ccccc1	11%	?	79µM*	24%
CC(=O)c1ccc(Nc2nc(C(N)Cc3ccc(Cl)cc3)cs2)cc1 (centres undefined)	·	-9%	·	-56%
Cc1cc(OCc2cc(C(=O)N(C)Cc3ccccn3)no2)cc(C)c1Cl	2%	-8%	17%	11µM*
C[C@@H](CO)[C@H](/C=C/c1ccccc1)CCO[Si](c1ccccc1)(c1ccccc1)C(C)(C)C	·	·	-10%	·
O=C(Cn1cc(F)c(=O)[nH]c1=O)NCCO	3%	5.3µM*	-3%	-3%
Cc1ccc(C(=O)Cn2nnc3ccccc32)cc1	-7%	2%	9%	4.5µM*
COc1ccc(/[N+]([O-])=C/c2ccco2)cc1	-1%	?	?	8.9µM*
CC(/C=N/n1c(COc2ccccc2)n[nH]c1=S)=C\c1ccco1	1%	21µM*	-18%	-11%
C[C@H](NC(=O)OC(C)(C)C)c1nnc(SCC(=O)c2ccc(Cl)cc2)o1	3%	-16%	13%	-6%
O=C(Cc1csc(NC(=O)Nc2ccc(Cl)cc2)n1)NCc1ccccn1	-6%	-5%	-19%	11µM*
Cc1cccc(-c2nnc(SCC(=O)N3CCCC3)o2)c1	-1%	-6%	-1%	7.1µM*
Nc1ccc(-c2cc3ccccc3[nH]2)cc1	·	·	·	0%
Cc1cccc(NC(=O)Cn2c(=O)ccc3cc(S(=O)(=O)N4CCCC4)ccc32)c1C	·	·	1%	1%
CO[C@@H]1CN(C)C(=O)c2cc(NC(=O)Nc3cc(F)ccc3F)ccc2OC[C@H](C)N(C(=O)c2cnccn2)C[C@@H]1C	·	-3%	·	·
COc1cc(CNc2ccc(N3CCCC3)cc2)cc(Cl)c1OC	3%	21µM*	5.6µM*	-91%
CCCCC/C=C\C/C=C\CC1OC1C/C=C\CCCC(=O)O (centres undefined)	·	·	1%	·
Cc1ccc(S(=O)(=O)N(CC(=O)NCc2ccco2)C2CCCCC2)cc1	-6%	-10%	8%	-2%
O=C(O)CCSc1ncnc2sc(-c3ccccc3)cc12	-1%	17µM*	-12%	-85%
CC(/C=N/NC(=O)c1ccc(CN2c3cccc4cccc(c34)S2(=O)=O)cc1)c1ccccc1 (centres undefined)	-4%	?	-15%	-2%
O=C(CSc1ncccn1)NCc1cccc(Cl)c1	-14%	-5%	1%	11µM*
O=[N+]([O-])c1cccc(CNC2CCCCCC2)c1	-16%	-9%	-7%	-20%
Cc1cc(C)cc(Nc2nc3ccccc3nc2-n2nc(C)cc2C)c1	·	·	1%	·
CCCCn1c(O)c(N=NC(=O)c2ccco2)c2ccccc21	3%	19µM*	50µM*	-29%
COc1ccc(NC(=O)c2c(NC(=O)CCC(=O)O)sc(-c3ccccc3)c2C)cc1	-20%	24µM*	?	-10%
CC(C)(Oc1ccc(Br)cc1)C(=O)Nc1cc(-c2nc3ccccc3[nH]2)ccc1Cl	·	·	-18%	1%
SMILES	Tb PFK inh	PLK1 PBD block	VDR inhibitor	BRCA1 expr up
Cn1c(CCNC(=O)c2ccco2)nc2cc(NC(=O)c3ccccc3Cl)ccc21	5%	1%	-1%	8.9µM*
O=C(NCC1CCCO1)c1ccccc1 (centres undefined)	·	-2%	8%	1%
COc1cccc(/C=C/C(=O)N2CCN(S(=O)(=O)c3ccccc3)CC2)c1	·	-14%	·	5%
Cn1nc(-c2ccccc2)c(CO)c1Oc1ccc(F)cc1	1%	11µM*	?	22%
O=C(c1ccc(-c2cccc(C(F)(F)F)c2)o1)N1CCOCC1	0%	-2%	16%	11µM*
COc1cnc(-c2ccccn2)nc1N(C)c1ccccc1	6%	-8%	-18%	-46%
CC1CCN(c2ccc3nnc(CCC(=O)NC(C)C)n3n2)CC1	-8%	2%	2%	1%
Cc1ccc(-c2csc(NC(=O)CSc3nc(C)cs3)n2)cc1	-7%	-8%	5%	11µM*
O=C(O)c1ccc(S(=O)(=O)N[C@H](Cc2ccc(C(F)(F)F)cc2)C(=O)O)cc1	5%	·	·	·
Cc1ccccc1CNC(=O)C(=O)NCC(c1ccc2c(c1)OCO2)N1CCOCC1 (centres undefined)	·	·	-5%	·
COc1ccc(/C=C2\Oc3cc(OCC(=O)N4CCC[C@H]4C(=O)O)ccc3C2=O)c(OC)c1	-5%	9%	-8%	-6%
Cc1ccc(/C=C/c2nc3ccccc3[nH]2)o1	-20%	27µM*	-7%	?
O=C(CNC(=O)c1ccco1)Nc1ccc(F)cc1	-4%	27µM*	-13%	-17%
CN(C)CC1CCC/C(=C/c2ccc(Cl)cc2)C1=O (centres undefined)	·	6µM*	79µM*	-82%
CCc1ccc(NC(=O)Cn2c(=O)n(-c3cc(OC)c(OC)c(OC)c3)c(=O)c3ccccc32)cc1	·	·	5%	11%
O=C(Nc1ccc(Cl)cc1Cl)c1cccc(N2C(=O)C=CC2=O)c1	-3%	1.9µM*	?	-27%
O=C(NCC1CCCO1)C(Cc1ccccc1)N1C(=O)C2C3C=CC(C4CC34)C2C1=O (centres undefined)	0%	11µM*	?	-3%
Cc1cc(C)cc(-n2c(SCC(=O)N3CCOCC3)nc3c([nH]c4ccccc43)c2=O)c1	·	·	3%	0%
C#CCNC(=O)/C=C/c1ccc(OC)cc1	-1%	-1%	-22%	13µM*
O=C(Nc1cc(C(=O)Nc2ccccc2C(=O)O)cc(C(=O)Nc2ccccc2C(=O)O)c1)c1ccccc1	-6%	21µM*	?	-1%
CSc1nc(-c2ccco2)nn1C(=O)c1ccc(C)cc1	-2%	?	-22%	1%
COc1ccc(C(=O)N2CCC3(CCCN(c4cccc(-c5ccccc5)c4)C3)CC2)cc1	·	·	-20%	·
O=C(NCc1ccccc1)C1C(=O)Nc2ccccc2C(=O)N1c1ccc2c(c1)OCCO2 (centres undefined)	·	-7%	·	·
COc1ccc(NC(=O)CCN2C(=O)[C@@H]3[C@H](C2=O)[C@H]2C=C[C@@H]3C2)cc1	-1%	27µM*	-24%	15%
C[C@H](NC(=O)OC(C)(C)C)c1nnc(SCc2c(F)cccc2Cl)o1	·	·	89µM*	-13%
SMILES	Tb PFK inh	PLK1 PBD block	VDR inhibitor	BRCA1 expr up
CCOC(=O)c1c(C)n(-c2ccc(OC)cc2)c2ccc(O)c(CN(C)C)c12	1%	30µM*	-12%	-32%
C=CCN=Cc1c(C)[nH]n(-c2ccccc2)c1=O	-6%	-3%	-16%	13µM*
Cc1nn(Cc2noc(C(=O)NCc3cccc(F)c3)n2)c(C)c1Br	·	·	-4%	-12%
O=C(COC(=O)c1ccccc1C(=O)c1ccccc1)NCc1ccc(F)cc1	2%	24µM*	?	-10%
O=c1c(-c2ccc(O)cc2)coc2cc(O[C@@H]3O[C@H](CO)[C@H](O)[C@H](O)[C@H]3O)ccc12	·	·	2%	·
O=C(/C=C/c1cccc2ccccc12)c1ccncc1	-1%	?	14µM*	-73%
Nc1ccc(/C=C/c2ccnc3ccccc23)cc1[N+](=O)[O-]	·	·	·	56%
COc1ccc(NC(=S)c2ccncc2)cc1	-7%	-6%	-20%	-23%
S=c1nc[nH]c2c1cnn2-c1ccccc1	-12%	-2%	-6%	43%
CCN(CC)c1ccc2nc3c4ccccc4c(=O)cc-3oc2c1	-1%	4%	?	0.89µM*
